Assay outcomes as filed in PubChem BioAssay.
Most compounds without a hit are left out; they make up all but 2.7% or so of the library.
Tau FP inhib – qHTS for Inhibitors of Tau Fibril Formation, Fluorescence Polarization; K18 P301L tau heparin fibrillization, Alexa594 FP, 6 h; Potency, µM (titrated, usually from 57.7 µM), for the others: at the top dose activity, negative = inhibition, actives largely listed as inhibitors; 0.39% of 280,000 active; AID 1468, 2008; also: potency is read from the fitted curve at half-maximal effect; nearly all actives have a fitted effect of over 55% in size
Target sequence (P10636 561-689 P618L limits assumed): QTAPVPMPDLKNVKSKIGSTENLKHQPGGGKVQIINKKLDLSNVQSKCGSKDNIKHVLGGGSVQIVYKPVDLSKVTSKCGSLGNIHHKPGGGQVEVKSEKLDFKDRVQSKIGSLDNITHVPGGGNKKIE
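Steps: dispense K18 P301L tau (15 uM plus 0.24 uM Alexa 594 tracer, final) in pH 7 sodium acetate; add compound; add heparin (20 uM final); incubate 6 hr, 37 C; add ThT (30 uM final); after 1 hr ambient, read FP.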
Tau ThT inhib – qHTS for Inhibitors of Tau Fibril Formation, Thioflavin T Binding; Potency, µM (titrated, usually from 57.4 µM), without a hit: at the highest dose activity, negative = inhibition, actives largely listed as inhibitors; Microtubule-associated protein tau (Homo sapiens), P10636; recombinant tau K18 P301L, heparin-induced fibrillization, ThT fluorescence; 2.1% of 270,000 active; also: potency is read from the fitted curve at half-maximal effect; nearly all actives have a fitted effect of over 55% in size
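ThT emission at 510 nm, taken 1 hr after adding 30 uM dye, quantifies aggregates formed when 20 uM heparin acts on human tau K18 P301L for 6 hr at 37 C.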
Tau fluor counter – Counterscreen qHTS for Inhibitors of Tau Fibril Formation, Fluorescence Polarization; 0.93% of 280,000 active; tau K18 P301L Alexa594 fluorescence, heparin fibrillization; Potency, µM (highest dose often 57.7 µM), for inactives: top-dose activity change, negative = decrease; also: potency is read from the fitted curve at half-maximal effect; nearly all actives have a fitted effect of over 55% in size
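Human tau K18 P301L (15 uM unlabeled, 0.24 uM Alexa 594-labeled) in 100 mM sodium acetate pH 7 with 20 uM heparin, 6 hr at 37 C. ThT 30 uM added, 1 hr ambient; Alexa 594 FP and total fluorescence read at 555/632 nm.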
Coupling enz – qHTS Assay for Inhibitors of Fructose-1,6-bisphosphate Aldolase from Giardia Lamblia: Coupling assay counterscreen | coupling enzyme system counterscreen, AmpLite Red fluorescence | activity change, negative = inhibition, % at 58.2 µM, hits read low | 0.67% of 290,000 active | AID 2472, 2010; in the data active = activity change below about -30%
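Coupling enzymes only (glyceraldehyde-3-phosphate) + compound, at 57.5 uM final, 10 min RT; add substrate/coupling/AmpLite Red mix, 20 min RT; fluorescence ex 525/em 598 nm. Actives flag coupling-system interference.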
Numbers without * were called inactive; [ ] = remark or other dose. Unless noted, calls follow the shape of the dose curve; as a rule, active = well fitted curve in the direction sought with a large enough effect; inconclusive = small, poorly fitted or top-dose-only effect, or another doubt; inactive = no such curve, though single readings can be large; an effect the other way counts as inactive or inconclusive. % is scaled to controls: 0 for no effect and ±100 for the full control effect.

Screening C=CC1=C2C=C(C3CC3)N(CCCOC(C)C)C=C2C(=O)C(C)(OC(=O)c2ccco2)C1=O (configuration not stated) returned Tau FP inhib -4%[11.6 µM], Tau ThT inhib -12%[11.5 µM], Tau fluor counter -5%[11.6 µM] and Coupling enz -32*.
COc1cc(C)c(CNc2ccc(OC)c(OC)c2)cc1C was read as Tau FP inhib -6%, Tau ThT inhib inconclusive, Tau fluor counter inconclusive and Coupling enz -31*.
Screening N#C/C(=C1/C(=O)Nc2ccc(Br)cc21)c1ccccn1 returned Tau FP inhib inconclusive, Tau ThT inhib 28µM*, Tau fluor counter -21% and Coupling enz -1.
Screening Nc1nn2c(-c3ccccc3)cc(=O)[nH]c2c1N=Nc1ccc(Br)cc1 returned Tau FP inhib 9%, Tau ThT inhib 2.2µM*, Tau fluor counter -23% and Coupling enz 0.
For O=C(N=Nc1c(O)[nH]c2ccccc12)c1cc(-c2ccc(F)cc2)n[nH]1 the results were Tau FP inhib -3%, Tau ThT inhib 2.2µM*, Tau fluor counter -16% and Coupling enz 1.
Screening Nc1n[nH]c(N)c1N=Nc1ccc(Cl)cc1Cl returned Tau FP inhib 7%, Tau ThT inhib 3.5µM*, Tau fluor counter inconclusive and Coupling enz 0.
`COCCNC(=O)C(=O)Nc1c2c(nn1-c1ccccc1)CS(=O)(=O)C2` gave Tau FP inhib 1%, Tau ThT inhib 0% and Tau fluor counter 0%.
`CC(=O)c1cc(-c2ccccc2)n(CCC(=O)Nc2cc(C)cc(C)c2)c1C` gave Tau FP inhib -4%, Tau ThT inhib -14% and Tau fluor counter -24%.
For CC(/C=N/NC(=O)c1ccncc1)=C\c1ccc(C(C)C)cc1 the results were Tau FP inhib inconclusive, Tau ThT inhib 20µM*, Tau fluor counter -21% and Coupling enz 2.
`COc1cc2cc3c(N)c(C(=O)NCc4ccco4)sc3nc2cc1OC` gave Tau FP inhib -5%, Tau ThT inhib 14µM*, Tau fluor counter inconclusive and Coupling enz 1.
For CSc1ccc(C2c3[nH]c4ccccc4c3CCN2C(=O)CCC2CCCC2)cc1 (configuration not stated) the results were Tau FP inhib -1%, Tau ThT inhib -1% and Tau fluor counter 3%.
Screening COc1ccc(NC(=O)c2ccc(-c3ccc([N+](=O)[O-])cc3)o2)cc1OC returned Tau FP inhib 6%, Tau ThT inhib 5µM*, Tau fluor counter 11µM*[quencher] and Coupling enz -1.
Screening O=C(Nc1ccc(F)cc1)c1cc2cc3ccc(Cl)cc3nc2o1 returned Tau FP inhib -10%, Tau ThT inhib -11% and Tau fluor counter 0%.
Screening CC(C)(C)c1cc[n+](C2=C([O-])c3ccccc3C(=O)/C2=N\S(=O)(=O)c2ccccc2)cc1 returned Tau FP inhib inconclusive, Tau ThT inhib 16µM*, Tau fluor counter inconclusive and Coupling enz -60*.
For Cc1ccc(S(=O)(=O)N2CCCC2C(=O)OCc2ccccc2)cc1 (configuration not stated) the results were Tau FP inhib 0%, Tau ThT inhib -5%, Tau fluor counter -5% and Coupling enz 2.
CCOC(=O)c1ccc(NC(=S)N2CCSC2c2ccc(OC)cc2)cc1 (configuration not stated) was read as Tau FP inhib 25µM*, Tau ThT inhib inconclusive, Tau fluor counter inconclusive and Coupling enz -3.
For CCOC(=O)c1ccc(S(=O)(=O)NCC(c2ccc(N(C)C)cc2)c2c[nH]c3ccccc23)cc1 (configuration not stated) the results were Tau FP inhib -4%, Tau ThT inhib 1%, Tau fluor counter -9% and Coupling enz 4.
For C/C(=N\Nc1nc2ccccc2[nH]1)c1cc2ccccc2o1 the results were Tau FP inhib inconclusive, Tau ThT inhib 14µM*, Tau fluor counter inconclusive and Coupling enz -2.
COc1ccc(S(=O)(=O)N2CCCC2C(=O)Nc2nc3c(s2)CCCC3)cc1 (configuration not stated) was read as Tau FP inhib 4%, Tau ThT inhib -4%, Tau fluor counter -13% and Coupling enz 0.
c1cc2c3c(cccc3c1)NC1(CCC3(CC1)Nc1cccc4cccc(c14)N3)N2 was read as Tau FP inhib -11%, Tau ThT inhib 16µM*, Tau fluor counter 13µM*[quencher] and Coupling enz -12.
